A selection: hits, their analogues and other compounds. The true share with any hit is near 1.5%.
dFosB act-1 = activators of mouse delta FosB homodimer | P13346 | purified delta FosB, TAMRA-CDK5 oligo fluorescence polarization; percent of positive-control signal above neutral wells | activation, % at 25 µM | 0.99% of 340,000 active;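 active means mean activation above about 17%, with every replicate also reaching it, limit read from the data, passing the limit was not always enough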
Target sequence (P13346 whole entry, looked up): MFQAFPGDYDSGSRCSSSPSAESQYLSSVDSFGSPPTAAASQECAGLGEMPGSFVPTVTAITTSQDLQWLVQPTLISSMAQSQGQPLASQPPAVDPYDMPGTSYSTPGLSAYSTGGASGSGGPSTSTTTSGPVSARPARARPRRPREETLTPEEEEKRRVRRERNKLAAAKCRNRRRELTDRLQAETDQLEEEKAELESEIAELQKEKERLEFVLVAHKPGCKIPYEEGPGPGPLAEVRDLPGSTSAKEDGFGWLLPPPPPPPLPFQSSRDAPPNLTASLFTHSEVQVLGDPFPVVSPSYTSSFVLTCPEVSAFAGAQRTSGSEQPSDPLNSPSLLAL
CFTR F508del cor = correctors of CFTR F508del function in bronchial epithelial cells. 0.36% of 350,000 active. activity (quench increase), % at 7.58 µM. CFBE cells, YFP halide quenching; stimulated with forskolin plus potentiator P3; % fluorescence drop versus neutral controls;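 active means mean added fluorescence quench of at least 8% versus neutral control, with both replicates also reaching 8%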;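 further: cells transiently co-express mutant CFTR-F508del with the halide-sensitive YFP; corrector assay measuring rescue of mutant channel to the surface after 24 h compound exposure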
RAD52 anneal inh = inhibitors of human RAD52 DNA annealing | P43351 | recombinant RAD52 DNA annealing, FRET fluorescence | inhibition, % at 18.7 µM | 0.46% of 360,000 active;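 active means every replicate showing at least 50% inhibition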
PvdQ acylase = blocks Pseudomonas aeruginosa PvdQ acylase activity; purified PvdQ acylase, fluorescence plate reader; inhibition, % at 10 µM; 0.063% of 340,000 active; AID 488965; in the data active means inhibition above about 30%, passing the limit was not always enough;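 further: 0% = vehicle neutral wells and 100% = reference inhibitor wells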
RAD54 inh = RAD54 (human) branch migration inhibition; Q92698; RAD54 Holliday junction branch migration, FAM/BHQ fluorescence; inhibition, % at 10.4 µM; 0.14% of 360,000 active; AID 602329;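 active means mean normalized replicate activity at least 40 and at least half of replicates scoring 40 or more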;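 further: 0% = median of neutral control wells and 100% = median of positive control wells; inhibitors cause a drop in the FAM fluorescence signal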
Glyco luc inh = blocks N-linked glycosylation in D54 reporter cells; D54 ERlucT glycosylation luciferase reporter, 24 h; percent of 100 nM tunicamycin response; reporter increase, % at 12.5 µM; 0.23% of 360,000 active;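 active means mean luciferase reporter signal, scaled so untreated is 0 and the glycosylation-blocking control 100, at or above a set limit in every replicate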;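 further: luciferase carries N-glycosylation sites so blocking glycosylation raises the light; 0% = median of neutral control wells and 100% = median of 100 nM tunicamycin wells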
dFosB act-2 = delta FosB (mouse) homodimer activation. purified delta FosB, TAMRA-CDK5 oligo fluorescence polarization; normalised: neutral wells 0, positive control 100. 2,400 tested, under 10 active. activation, % at 24.9 µM. shares compounds with dFosB act-1. AID 588690;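 active means highest replicate activation at or above 34% and every replicate reaching that threshold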;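 further: higher polarization means more probe DNA bound by delta FosB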
Numbers without * were called inactive; ? = inconclusive; nt = no result shown.

SMILES	dFosB act-1	CFTR F508del cor	RAD52 anneal inh	PvdQ acylase	RAD54 inh	Glyco luc inh	dFosB act-2
COc1ccc(NC(=O)COC(=O)c2ccc3c(c2)OCCO3)cc1OC	48*	2	-10	-3	-1	0	2
Cc1cccc(NC(=O)NNC(=O)c2cc(-c3ccccc3Cl)nc3ccccc23)c1	20*	nt	nt	-5	5	0	0
OC(CN1CCOCC1)Cn1c2ccccc2c2ccccc21 (stereo unspecified)	-3	-1	-1	-7	9	-1	nt
Cc1cc(C)cc(NC(=O)C2CCN(S(=O)(=O)c3ccc4[nH]c(=O)ccc4c3)CC2)c1	46*	0	-8	-5	-8	-2	-5
CCOC(=O)c1cc2c(N)c(C(=O)c3ccc(Br)cc3)sc2[nH]c1=O	22*	-1	-22	-5	nt	0	0
O=C1CC(C(=O)Nc2ccc(Cl)c(Cl)c2)S/C(=N\N=C\c2ccco2)N1 (stereo unspecified)	32*	1	-16	-12	nt	0	0
Cn1c(=O)c2c(SCC(=O)Nc3ccccc3F)nc(C3CC3)nc2n(C)c1=O	24*	-3	5	14	-9	-3	0
O=C(Nc1ccc(Cl)cc1Cl)NC1CCN(S(=O)(=O)c2ccc(F)cc2)CC1	55*	-6	-7	8	-16	-5	1
C=CCNc1nc(NCc2ccc(NC(C)=O)cc2)c2sc(-c3ccccc3)cc2n1	nt	-2	-32	nt	-8	-5	nt
Cc1ccccc1Cn1c(=O)n(-c2ccccc2)c(=O)c2ccc(C(=O)NCc3ccco3)cc21	45*	1	-20	-12	1	-1	1
CCN1CCN(Cc2ccc(NC(=O)c3ccc(C)c(NC(=O)c4cncc(-c5cccs5)c4)c3)cc2C(F)(F)F)CC1	-228	nt	nt	-13	-9	-22	nt
COc1ccc(N2C(=O)CC(NNC(=O)c3ccc(Br)s3)C2=O)cc1 (stereo unspecified)	45*	0	-11	2	nt	0	-2
Cc1cc(C)cc(NC(=O)CSc2nc(N)c(NC(=O)c3ccc(Br)o3)c(=O)[nH]2)c1	77*	-2	-16	-10	-7	0	?
Cc1cc(C)c2c(N)c3ccccc3nc2n1	31*	nt	nt	-19	100*	123*	4
CCCCNC(=S)N/N=C/c1ccc(OCC(=O)Nc2c(C)cc(C)cc2C)c(OC)c1	22*	1	-5	-9	nt	0	-1
COc1cc(/C=N\NC(=O)c2ccc(C)nc2)ccc1OC(=O)c1ccc2c(c1)OCO2	139*	nt	nt	-11	nt	1	7
Cc1cc(C)c(NC(=O)Cn2nc(-c3ccccc3)nc2-c2ccccc2)c(C)c1	2	nt	-7	-3	nt	-5	nt
Cc1cc(N2CCOCC2)nc2ccc(NC(=S)N3CCCCC3C)cc12 (stereo unspecified)	-1	-1	-15	6	4	3	nt
O=C(N/N=C/c1cccc(OC2CSC2)c1)c1ccccc1O	29*	nt	nt	5	3	-1	-1
COc1ccc(NC(=O)Nc2ccc3c(c2)CC(=O)N([C@H](C)CO)C[C@@H](C)[C@@H](CN(C)S(C)(=O)=O)O3)cc1	nt	1	0	nt	5	nt	nt
O=C(Nc1cccc(F)c1)N1C[C@@H]2N[C@H](C1)C2c1ccc(-c2cncnc2)cc1 (stereo partly specified)	nt	0	nt	nt	nt	nt	nt
CCCC(=O)Nc1ccc2c(c1)OC[C@@H](C)N(C(=O)CN1CCOCC1)C[C@@H](C)[C@H](OC)CN(C)C2=O	nt	1	7	nt	2	nt	nt
O=C(Nc1ccc2nc3ccccc3nc2c1)c1ccc(Br)cc1	32*	nt	nt	-7	-4	5	-2
CC[C@H](C)[C@@H]1NC(=O)c2cc([N+](=O)[O-])cc(F)c2NCCCC[C@@H](C(N)=O)NC(=O)[C@H](CCCCN)NC1=O	21*	-1	65*	-6	15	2	3
CCCc1cc(=O)oc2cc(OCC(=O)NCCc3c[nH]c4ccc(OC)cc34)ccc12	19*	-1	-3	-12	-31	0	2
SMILES	dFosB act-1	CFTR F508del cor	RAD52 anneal inh	PvdQ acylase	RAD54 inh	Glyco luc inh	dFosB act-2
O=C([C@H]1[C@H](CO)[C@H]2Cn3c(cccc3=O)[C@@H]1N2C(=O)CC1CC1)N1CCCCC1	nt	nt	5	nt	12	nt	nt
COc1ccc(S(=O)(=O)Nc2ccc3c(c2)C(=O)N([C@@H](C)CO)C[C@H](C)[C@@H](CN(C)S(=O)(=O)c2cn(C)cn2)OCCCC[C@H](C)O3)cc1	nt	0	3	nt	9	nt	nt
C#CCOCCOCCOCCNc1nc(N2CCN(C(=O)[C@H](CCCCN)n3cc([C@@H](N)CC(C)C)nn3)CC2)nc(N2CCN(C(=O)[C@H](CCCCN)n3cc([C@@H](N)CC(C)C)nn3)CC2)n1	19*	nt	nt	-7	7	3	?
CN1[C@@H]2c3ccc(-c4ccc(F)cc4)c(=O)n3C[C@H]1[C@H](CO)[C@H]2C(=O)N1CCCCC1	nt	nt	9	nt	10	nt	nt
Cc1cc(C)nc(NS(=O)(=O)c2ccc(NC(=O)c3ccc(S(=O)(=O)N(C)C)cc3)cc2)n1	-3	nt	-22	5	9	2	nt
COc1ccccc1Nc1nc(NCc2ccco2)c2ccccc2n1	nt	-3	13	nt	2	-4	nt
N#Cc1cccc(-c2ccc3c(c2)[C@H]2[C@H](CCN2C(=O)CN2CCOCC2)[C@H](CO)N3)c1	nt	3	nt	nt	2	nt	nt
O=C(N/N=C/C=C\c1ccccc1[N+](=O)[O-])c1cc(-c2ccc3ccccc3c2)n[nH]1	25*	0	-10	23	-7	4	2
CC(C)C[C@@H](CN1CCCC1CN1C(=S)NC[C@@H]1Cc1ccc(O)cc1)N1C[C@H](Cc2ccccc2)N(CC2CCCCC2)C1=S (stereo partly specified)	52*	0	-4	1	2	-9	1
CC(=O)c1cc2c(cc1N/C(=N/S(=O)(=O)c1ccc(Br)cc1)c1ccccc1)OCO2	62*	1	7	-4	-2	-1	-1
COc1ccc(C(=O)CSc2nc(N)nc(SC)c2C#N)cc1	56*	nt	nt	-4	6	2	4
C[C@H]1CN([C@@H](C)CO)C(=O)c2cc(-c3ccc(C#N)cc3)cnc2O[C@@H]1CN(C)C(=O)CN(C)C	nt	-4	3	nt	-3	nt	nt
C[C@H]1CN([C@@H](C)CO)C(=O)Cc2cc(NC(=O)CCN3CCOCC3)ccc2O[C@H]1CN(C)S(=O)(=O)c1cn(C)cn1	nt	0	1	nt	-14	nt	nt
O=C(CCCC(=O)Nc1ccccc1Br)N/N=C/c1c(F)cccc1Cl	27*	0	-10	10	5	6	5
Cc1ccccc1CNc1ccc(C(CC(N)=O)NC(=O)c2ccccc2)cc1[N+](=O)[O-] (stereo unspecified)	28*	-7	-73	-14	-8	-4	-1
Cc1cc(SCC(=O)N/N=C/c2cccnc2)nc2c(C)cccc12	67*	-1	-16	-5	nt	-1	-9

High-throughput results as filed in PubChem BioAssay.
